# KB-3-1 cytotox: KB-3-1 parental cell cytotoxicity | KB-3-1 viability, CellTiter-Glo ATP luminescence, 72 h | Potency, µM (series often up to 46.1 µM), most hits filed as cytotoxic | hit rate 1.4% among 400,000 | AID 1347075; note: nearly all actives have a fitted effect of over 60% in size
#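 Cytotoxicity measured as CellTiter-Glo luminescence after 72 h at 37 C. Compound titrations were pinned onto drug-naive KB-3-1 parental adenocarcinoma cells grown in DMEM with 10% FBS, and normalized data fitted to concentration-response curves.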
# SW480 rereplic: inducers of DNA re-replication in SW480 colon cancer cells; SW480 DNA re-replication, Hoechst DNA content imaging, 48 h; Potency, µM (titrated, usually from 46.1 µM), actives largely listed as activators; hit rate 1.8% among 340,000; note: nearly all actives have a fitted effect of over 55% in size
#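 Cells (250 per well) received 23 nL compound or DMSO by pin tool and were kept 48 hr at 37 C, 5% CO2. Nuclei were then stained with Hoechst for 40 min and scanned for DNA content.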
# HT1080 IDH1KD tx: HT-1080 IDH1 knockdown cell toxicity (counter line); HT-1080 IDH1 knockdown viability, ATP luminescence, 48 h; Potency, µM (highest dose often 46.1 µM), usual class: cytotoxic; hit rate 2% among 360,000; AID 686971
#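 Luminescent ATP read-out (CellTiter-Glo, 10 min at room temperature) after 48 h compound exposure at 37 °C gave viability of IDH1-knockdown HT-1080 cells. Activity was normalised to DMSO and cell-free wells, then fitted as concentration-response curves.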
# MCF10A rerep: induces DNA re-replication in MCF 10a normal breast cells. hit rate 2.9% among 350,000. Potency, µM (top dose mostly 46.1 µM), actives largely listed as activators. AID 624296. MCF 10A DNA re-replication, Hoechst nuclear intensity, 48 h; note: nearly all actives have a fitted effect of over 50% in size
# HT1080-NT tox: kills 2HG-producing HT-1080-NT fibrosarcoma cells. HT-1080-NT fibrosarcoma viability, CellTiter-Glo ATP luminescence, 48 h. Potency, µM (highest dose often 46.1 µM), actives largely listed as cytotoxic. hit rate 1.6% among 360,000. AID 686970;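 note: NT is the 2HG producing partner of a matched IDH1 knockdown line; nearly all actives have a fitted effect of over 55% in size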
#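 Fibrosarcoma NT cells, 750 per well in 5% FBS RPMI, were exposed to compound for 48 hours. Viability: CellTiter-Glo luminescence.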
# KB-V1 MDR tox: kills drug-selected multidrug resistant KB-V1 cells. KB-V1 MDR cells viability, CellTiter-Glo, 72 h. Potency, µM (highest dose often 46.1 µM), actives largely listed as cytotoxic. hit rate 3.4% among 400,000; note: nearly all actives have a fitted effect of over 60% in size
#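 Readout: CellTiter-Glo luminescence, 10 min after addition. Cells: KB-V1 MDR subline, 72 h at 37 degrees C with compound. Analysis: corrected, normalized data fitted to concentration-effect curves.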
# A number is an active result; . = inactive; ? = inconclusive; / = no result given; ! = not active in a repeat; [ ] = another dose, or the depositor's remark. Most compounds without a hit are left out; they make up all but 7.9% or so of the library. Calls come from the whole dose curve; as a rule, active = well fitted curve in the direction sought with a large enough effect; inconclusive = small, poorly fitted or top-dose-only effect, or another doubt; inactive = no such curve, though single readings can be large; an effect the other way counts as inactive or inconclusive.
SMILES,KB-3-1 cytotox,SW480 rereplic,HT1080 IDH1KD tx,MCF10A rerep,HT1080-NT tox,KB-V1 MDR tox
Cc1ccc(OCC(=O)N2CCc3ccccc32)cc1,.,.,.,.,.,.
CSc1ccccc1CNC(=O)C1(C)CCCN1CC(C)C (centres undefined),.,/,.,/,.,.
Cc1ccc(S(=O)(=O)N(C)CC(=O)N(C)CCOc2ccccc2)cc1,.,/,.,/,.,.
C/C(CC(=O)Nc1ccc(Cl)c(C(F)(F)F)c1)=N\NC(=O)c1cccc(O)c1,?,.,.,.,.,.
O=C(OCc1ccc(Br)cc1)c1cc([N+](=O)[O-])ccc1N1CCOCC1,5.8µM,/,2.6µM,/,?,1.3µM
CCCN1C(=O)c2ccccc2NC1c1ccc(OC)c(COc2ccc([N+](=O)[O-])c(C)c2)c1 (centres undefined),.,/,/,/,/,.
N#Cc1c(N)n(C2CCCCC2)c2nc3ccccc3nc12,?,8.2µM,?,1µM,?,?
Cc1ccc2c(c1)[C@H]1[C@H](CO2)[C@H](c2ccccc2)[C@]2(C)C(=O)Nc3ccc(Br)cc3C(=O)N12,.,?,?,.,.,.
O=C(O)c1ccc(-c2ccc(/C=N/Nc3ccc([N+](=O)[O-])cc3)o2)cc1,.,18µM,.,18µM,.,.
CCCC(C)C(=O)Nc1nc(C)c(-c2csc(Nc3ccccc3OC)n2)s1 (centres undefined),.,.,.,21µM,.,.
N#Cc1ccc(C(=O)N2CCC3CC2c2cc(-c4ccccc4)ccc23)cc1 (centres undefined),.,.,.,.,.,.
COc1cc(OC)cc(C(=O)NC(=S)NCc2ccco2)c1,.,?,?,.,17.8µM,.
O=C(O)c1cc(N/N=C/c2ccc(-c3ccc(F)cc3)o2)ccc1Cl,.,18µM,.,18µM,.,.
COc1ccccc1N(C)S(=O)(=O)c1ccc(Cl)c(C(=O)OCc2c(C)noc2C)c1,.,?,.,16.4µM,.,.
Cc1onc(-c2ccccc2Cl)c1C(=O)Oc1cc(F)cc(F)c1,.,/,/,/,/,.
Oc1ccc2ccccc2c1-c1sc(Nc2ccccc2)n[n+]1-c1ccc(F)cc1,.,.,.,.,.,.
CN1CCN(c2ccccc2NC(=O)c2c(F)cccc2F)CC1,.,.,.,.,.,.
CCOc1ccc(N2C(=O)/C(=C/c3cc(OC)c(OC)c(OC)c3)N(CC(=O)OC)C2=S)cc1,.,.,.,23µM,.,?
CCS(=O)(=O)N1CCC2(CC1)OC(=O)C(C)=C2C(=O)NCc1ccccc1C,.,/,/,/,/,.
CCN=c1scc(-c2ccccc2)n1/N=C/c1ccccn1,8.2µM,.,?,20.6µM,?,?
COc1cccc(C2c3cc4c(cc3OC(N3CCCC3)C2C)OCO4)c1O (centres undefined),21µM,?,?,?,?,8.2µM
S=c1nc(C2CCCCC2)[nH][nH]1,.,.,6.3µM,.,11µM,.
CCN(C1CCCCC1)S(=O)(=O)c1ccc(S(=O)(=O)NCCc2ccncc2)cc1,.,.,.,?,.,21µM
O=C(Nc1cccc(NC(=O)c2ccc([N+](=O)[O-])o2)c1)c1ccco1,?,4.1µM,10µM,2.3µM,18µM,?
CC1CCCC(C)N1C(=O)c1cc2ncc(CCCl)cn2n1 (centres undefined),.,.,.,.,.,21µM
SMILES,KB-3-1 cytotox,SW480 rereplic,HT1080 IDH1KD tx,MCF10A rerep,HT1080-NT tox,KB-V1 MDR tox
Cc1sc2ccccc2[n+]1CCCC[n+]1c(C)sc2ccccc21,.,/,/,/,/,.
CC1C(=O)N(Cc2ccccc2F)c2ccccc2N1C(=O)c1c(F)cccc1F (centres undefined),?,.,.,21µM,.,.
CC(=O)c1cccc(NC(=O)CN2C(=O)CCc3cc(S(=O)(=O)N4CCCCC4)ccc32)c1,?,/,/,/,/,.
CCN1CCN(C(=O)C2CCN(Cc3cc(Cl)ccc3O)CC2)CC1,.,.,.,12µM,?,.
O=C1C(Cl)=C(NCCCN2CCOCC2)C(=O)c2ccccc21,.,?,?,?,.,?
C=CCn1c(=N)c(C(=O)NCCCOC)cc2c(=O)n3cc(C)ccc3nc21,.,?,.,8.2µM,.,?
